Laboratory results taken from PubChem BioAssay AID463195 (Sanford-Burnham Center for Chemical Genomics, 2010).
The whole screen tested about 330,000 compounds, of which about 4,600 (1.4%) were called active. Only a selection was taken, and actives are over-represented in it overall. Unmarked numbers belong to inactive results.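 How the source made its calls: active means inhibition of 40% or more at the single tested concentration; inactive means the rest.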

Assay: growth inhibitors of isogenic TIM10 control yeast, primary screen, counter-screen for tim10-1 yeast inhibitor project, luminescence, uHTS (AID 463195);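 further: wild-type TIM10 isogenic control strain grown at permissive 25 °C; 0% = DMSO yeast wells and 100% = minimal medium wells without yeast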
Conditions: S. cerevisiae TIM10 strain growth, BacTiter-Glo luminescence, 24 h; at 10 µM; hits give high values

Row | SMILES | inhibition
1 | Oc1ccc(/C=N/N(Cc2ccccc2)c2ccccc2)cc1 | 46% (active)
2 | C=C1CCN([C@@H](Cc2ccccc2)C(=O)N2CCOCC2)S(=O)(=O)c2ccccc21 | 1.68%
3 | CC1CCN(Cc2nc3c(c(=O)n(C)c(=O)n3C)n2CCc2ccccc2)CC1 | 3.96%
4 | Cc1no[n+]([O-])c1COc1ccccc1/C=C1\NC(=S)NC1=O | -3.3%
5 | CCOC(=O)N1CCC(N2Cc3cccc(C(=O)Nc4c(C)cccc4CC)c3C2=O)CC1 | 15.7%
6 | COc1ccccc1Nc1nc(N)nc(CSC(=S)N2CCOCC2)n1 | 31.8%
7 | Cc1ccc(N2C(=O)C3C4C=CC(CC4)C3C2=O)cc1Cl (configuration not stated) | 96.9% (active)
8 | CCOc1ccccc1NC(=S)NC(=O)CCc1ccccc1 | 11.7%
9 | O=c1c2c(-c3ccccc3)ccnc2[nH]n1-c1ccccc1 | -17.3%
10 | Cn1c2ccccc2c2c(C(=O)N3CCN(c4ccc(F)cc4)CC3)cn(C3CCCC3)c(=O)c21 | 37.3%
11 | CCOC(=O)CCCNC(=O)COC(=O)c1cc(Br)c(Br)s1 | 10.3%
12 | CC(=O)Nc1ccccc1OC(=O)N1CCOCC1 | -16.6%
13 | N#C/C(=C\c1cccnc1)C(=O)Nc1ccc(SC(F)F)cc1 | 45.6% (active)
14 | O=C(Nc1ccncc1)c1cc2ccccc2o1 | -3.62%
15 | C#CCOCCOCCOCCNc1nc(N2CCN(C(=O)[C@H](CCC(=O)O)n3cc(C(N)CO)nn3)CC2)nc(N2CCN(C(=O)[C@H](CCCCN)n3cc(C(N)CC(C)C)nn3)CC2)n1 (some centres not stated) | -1.57%
16 | CC(=O)CSc1nnc(CSc2ncccn2)n1C1CCCCC1 | 3.42%
17 | COC(=O)CNC(=O)c1cc(-c2ccncc2)nc2ccccc12 | -9.97%
18 | COc1ccc(S(=O)(=O)N(CC(=O)N/N=C/c2ccc(C(=O)O)cc2)Cc2ccccc2)cc1OC | -21.2%
19 | COc1ccc2c(c1OC)C(=O)N(c1ccc(O)cc1)C2 | -21.6%
20 | COc1ccccc1/C=C/CN1CCC(CO)(Cc2ccccc2)CC1 | -1.7%
21 | Cc1nc(-c2ccc(NC(=O)c3cccs3)cc2)cs1 | 49.5% (active)
22 | CCc1cc2cc(OC)ccc2nc1SCC(=O)Nc1cc(OC)c(OC)cc1C(=O)O | 11.1%
23 | CC(C)C(NC(=O)C1CCC(C(C)(C)C)CC1)C(=O)NCCCN1CCCCC1 (configuration not stated) | 6.75%

Row | SMILES | inhibition
24 | CN1C(=O)/C(=N/OC(=O)c2ccccc2Br)c2ccccc21 | 68.9% (active)
25 | C[C@H]1CN([C@@H](C)CO)C(=O)Cc2cc(NS(C)(=O)=O)ccc2O[C@@H]1CN(C)CC1CC1 | -6.97%
26 | CC(Sc1nnc2c(n1)C1CCC2(C)C1(C)C)C(=O)Nc1ccccc1 (configuration not stated) | 14.6%
27 | CC(C)(C)C(=O)c1cnc(Nc2ccccc2)s1 | 45.4% (active)
28 | O=C(OCCOCn1cc(Br)c(=O)[nH]c1=O)c1ccccc1 | -12.6%
29 | COc1ccccc1N1N=C(c2cccs2)CC1c1ccccc1 (configuration not stated) | 23%
30 | Cc1cc(Cl)ccc1OCc1nc(-c2ccncc2)no1 | -5.93%
31 | CC(C)c1ccc(NC(=O)COC(=O)c2ccc(CN3CCCC3=O)cc2)cc1 | 1.1%
32 | COc1ccc(N2C(=O)C3C(C2=O)C(C(=O)c2ccccc2)N2CCCC32)cc1 (configuration not stated) | 7.93%
33 | Cc1ccc(NC(=O)COC(=O)CN2CCCCCC2=O)c(C)c1 | 7.63%
34 | CN(CC(=O)Nc1ccc(Cl)cc1)C(=O)CNC(=O)c1ccc2ccccc2c1 | -7.81%
35 | CCN(CC)CCN(C(=O)c1ccc(S(=O)(=O)N2CCOCC2)cc1)c1nc2cc3c(cc2s1)OCCO3 | 41% (active)
36 | COc1ccc(C(=O)N2CC3(C)CC2CC(C)(C)C3)cc1OC (configuration not stated) | 9.33%
37 | c1ccc(-c2nccc(-c3ccc(-n4cnc5ccccc54)cc3)n2)nc1 | 46% (active)
38 | Cc1cc(NCc2ccco2)n2c(nc3ccccc32)c1C#N | -0.142%
39 | CN(c1ccc(OCC(=O)O)cc1)S(=O)(=O)c1ccc2ccccc2c1 | -10.2%
40 | CCC(C)N(C(=O)Cn1nc(C)c([N+](=O)[O-])c1C)C1CCS(=O)(=O)C1 (configuration not stated) | 2.63%
41 | O=C(NCCCCc1ccccc1)C1CC(c2ccc([N+](=O)[O-])cc2)=NO1 (configuration not stated) | -15.3%
42 | O=C(Nc1ccc(N2CCN(C(=O)c3ccccc3)CC2)c(Cl)c1)c1ncn[nH]1 | -12.4%
43 | CCN1/C(=C\c2ccc3ccccc3[n+]2CC)Sc2cc(C)ccc21 | 78.3% (active)
44 | CCc1c(C)[nH]c(=S)c(C#N)c1C | 3.94%
45 | Cc1cc(C)cc(NC(=O)C(OC(=O)c2ccc(O)cc2)c2ccccc2)c1 (configuration not stated) | 9.95%
46 | CC(C)(C)OC(=O)C[C@@H]1C/C=C\C[C@@H](CC(=O)NCCO)C(=O)N[C@H](Cc2c[nH]c3ccccc23)COC1=O | -3.29%

Row | SMILES | inhibition
47 | CC(C)NC(=O)N1CCN(c2ccncc2S(=O)(=O)N2CCCCC2)CC1 | -2.83%
48 | CCc1c(C)nc(N)n2c(SCC(=O)NC3CCCCC3)nnc12 | -10.7%
49 | Cc1cc(OCCCC(=O)NCCN2C(=O)S/C(=C\c3cccnc3)C2=O)ccc1Cl | 38.4%
50 | Cc1ccc(/C(N)=N/OC(=O)COc2ccc(Cl)c(C)c2)cc1 | 30.7%
51 | S=C(NCCCc1ccccc1)Nc1ccc(Br)cc1 | 43.1% (active)
52 | CCc1cccc(CC)c1NC(=S)NCc1ccc2[nH]c(C)cc2c1 | 54% (active)
53 | Fc1ccccc1N=C1Nc2cccc3cccc1c23 | 5.3%
54 | CCOC(=O)C1(C)NC(c2ccco2)C2C(=O)N(c3ccccc3)C(=O)C21 (configuration not stated) | -0.047%
55 | COc1ccc(NC(=O)c2ccc(C#CC(C)(C)O)cc2)cc1 | 12%
56 | O=C1Nc2c(Br)cc(Br)cc2C1(O)N1CCOCC1 (configuration not stated) | 12.1%
57 | Nc1nonc1-n1nnc(C(=O)N/N=C/c2c[nH]c3ccccc23)c1-c1ccccc1 | 12.9%
58 | O=C(Nc1ccc([N+](=O)[O-])cc1)C1CC12CCC2 (configuration not stated) | 14.3%
59 | O=C(O)CCCC(=O)N1N=C(c2ccco2)CC1c1ccco1 (configuration not stated) | -11.4%
60 | C=CCn1c2ccccc2c2nnc(SCc3[nH]c(=O)[nH]c3C(=O)CCCCC(=O)OCC)nc21 | 2.76%
61 | CC(C)Oc1ccc(S(=O)(=O)N2CCOCC2)cc1NC(=O)C1CCCC1 | 3%
62 | Cc1[nH]c(=O)c(C(=O)/C=C/c2ccccc2)c2c1CCCC2 | 45% (active)
63 | CC(CC(=O)Nc1ccccc1)n1ccnc1 (configuration not stated) | -0.308%
64 | COc1cc(C(=O)NCC(=O)N2CC=C(c3ccccc3)CC2)cc(OC)c1OC | 20.4%
65 | O=C(Nc1ccccc1Cl)/C(Cl)=C(\Cl)S(=O)c1ccccc1 (configuration not stated) | 86.7% (active)
66 | Cc1nc(-c2ccc(Cl)cc2)sc1C(=O)CBr | 51.9% (active)
67 | CN(Cc1nc(-c2cnccn2)no1)Cc1n[nH]c2c1CCCCC2 | 4.12%
68 | O=C(NCc1cccnc1)c1cn(-c2ccccc2)nc1-c1cccs1 | 2.96%
69 | COc1ccc(/C=C(\C#N)C(=O)ONC2=NCCCCC2)cc1 | 48.5% (active)

Row | SMILES | inhibition
70 | CCSC1=C(C#N)C(=O)n2c1cc1c2CCCC1 | 63% (active)
71 | COc1ccc(N2C(=O)CC(SC(C)C)C2=O)cc1 (configuration not stated) | 5.36%
72 | O=C(NCc1ccc(F)cc1)C1CCN(C(=O)Nc2ccc(F)cc2)CC1 | -14%
73 | O=C(c1ccccn1)c1ncc(C(F)(F)F)cc1Cl | -12.3%
74 | COC(=O)CN1C(=O)C(C)(C)Oc2ccc(C(=O)Nc3cccc(OC)c3)cc21 | -1.11%
75 | O=C(Nc1ccc(NC(=O)c2cccs2)cc1)c1ccc2ccccc2c1 | -15.3%
76 | COc1cccc(N2CC(NS(=O)(=O)c3ccc(Cl)cc3)CC2=O)c1 (configuration not stated) | -3.31%
77 | O=c1nc2s/c(=C\c3ccco3)c(=O)n2nc1Cc1ccccc1 | 63.3% (active)
78 | O=C(CCNS(=O)(=O)c1ccc(Br)cc1)NCC1CCCO1 (configuration not stated) | -3.43%
79 | CN(C)CCN(C(=O)CN1C(=O)c2ccccc2C1=O)c1nc2cc3c(cc2s1)OCCO3 | -5.86%
80 | COc1ccc(/C(N)=N/OC(=O)Cc2ccccc2)cc1 | 21.6%
81 | O=C1Cc2cc(S(=O)(=O)Nc3cccc(F)c3)ccc2N1 | -1.95%
82 | O=C(CNS(=O)(=O)c1ccc(Br)s1)N1CCN(C(=O)c2ccco2)CC1 | -4.25%
83 | COc1ccc(-c2cc3n(n2)CCc2nc4ccccc4n2-3)cc1 | 17.5%
84 | CC(C)NC(=O)/C(C#N)=C\c1ccc(N(C)C)c(Br)c1 | 55.1% (active)
85 | O=C(CN1CCSCC1)N/N=C/c1ccc(F)cc1F | -5.91%
86 | COc1ccc(Nc2ccc([N+](=O)[O-])cn2)cn1 | 1.7%
87 | COc1ccc(C(=O)Nc2sc(C)c(C)c2CN2CCOCC2)cc1 | 29%
88 | COc1ccc2[nH]cc(/C=C(/C#N)S(=O)(=O)c3ccccc3)c2c1 | 54.5% (active)
89 | CCn1nc(C)c(CNC(=O)C2CCC(=O)N(Cc3cccc(F)c3)C2)c1C (configuration not stated) | -0.612%
90 | Cc1cc(Nc2ccccc2)n(C(=O)c2ccc(N)cc2)n1 | 57.7% (active)
91 | Cc1cc(C)c(CN2CCN(C(=O)Cn3ccc(NC(=O)OCc4ccccc4)nc3=O)CC2)c(C)c1 | 14.5%
92 | C/C(=N\NC(=O)C1(C)CC1(Br)Br)c1ccc(C)cc1C (configuration not stated) | 10%
